17 compounds from PubChem BioAssay (NCATS) can be followed below.

Results filed as inconclusive are left out. A number with no mark means an inactive call. Active and inactive are the calls of the source. Calls follow the shape of the dose curve; as a rule, active = well fitted inhibition curve with a large enough effect; inconclusive = small, poorly fitted or top-dose-only effect; inactive = flat fitted curve, though single readings scatter.

Assay [1] deals with HaCat. Briefly: Cytotoxic Profiling of Annotated Libraries Using Quantitative High-Throughput Screening (AID 1296008). Also: potency is read from the fitted curve at half-maximal effect. As to max response: % is scaled to controls: 0 for no effect and ±100 for the full control effect. The conditions noted are these: Five cell lines viability, CellTiter-Glo ATP luminescence, 48-72 h; max response: hits give low values. The method in brief:
(§1)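 Cells exposed to compounds for 48 or 72 hr at 37 degrees Celsius. Viability read as ATP-coupled luminescence with CellTiter-Glo after 10 min at room temperature.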
(In ATP-based viability assays light output follows the ATP content of the culture.)

In the next assay the test system is KB-3-1. The assay is described as above. The following applies: Five cell lines viability, CellTiter-Glo ATP luminescence, 48-72 h; max response: hits give low values. In outline:
as §1

The next assay has as its system NIH3T3. The assay is described as above. The following applies: Five cell lines viability, CellTiter-Glo ATP luminescence, 48-72 h; max response: hits give low values. In outline:
as §1

In assay [2] the test system is HACAT. Put plainly: qHTS assay to identify novel small-molecules to repurpose for Merkel cell carcinoma treatment (AID 1296009). The conditions noted are these: MCC and control cell lines, CellTiter-Glo viability, 72 h; at 44.8 µM (top of the series) unless noted. The method in brief: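 CellTiter-Glo luminescence after 72 hr compound exposure at 37 degree celsius gave cell viability. Libraries NPC and MIPE were run as 8- and 11-point dose responses; RLUs normalized to DMSO (negative) and no-cell (cytotoxicity) controls.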
In general terms: In qHTS, concentration-response curves come from the screen itself.
Also: nearly all actives have a fitted effect of over 60% in size.

As for `C=C1/C(=C/C=C2\CCC[C@]3(C)[C@@H]([C@H](C)CC[C@@H](O)C(C)(C)O)CC[C@@H]23)C[C@@H](O)C[C@@H]1O`, the max response in the assay on HaCat [1] was -0.344%; in the assay with KB-3-1 it was -22.3%. The Potency in the assay on NIH3T3 was 0.0146 µM (active).

`COc1cc(F)c(F)c(Nc2ccc(I)cc2F)c1NS(=O)(=O)C1(CC(O)CO)CC1` (configuration not stated): the values for the Potency in the assay on HaCat [1] and in the assay on NIH3T3 were 14.6 µM (active) and 5.17 µM (active), respectively. In the assay with KB-3-1, the max response was -14.8%.

In the case of `CC(=O)O[C@@H]1C2=C(O)C(=O)[C@](C)(OC(C)=O)C(=O)C2=CO[C@@]12O[C@@H](C)CC[C@H]2OC(C)=O`, the result with HaCat [1] and with KB-3-1 was inactive. Moreover, in the assay with NIH3T3, the max response was -10.7%. Moreover, in the assay with HACAT [2], the outcome is “inactive [at 17.4 µM]”.

With `C=C1C(=O)O[C@@H]2[C@H]1CCC(C)=C(CCC(=O)O)[C@@]2(C)O`, the max response with HaCat [1] is 2.79%; in the assay on NIH3T3, -62.1%. Moreover, in the assay with KB-3-1, the compound was called inactive.

Consider `O=C(NCc1cccs1)c1cc2nc(-c3ccco3)cc(C(F)(F)Cl)n2n1`, for which the compound was called inactive in the assay on HaCat [1] and in the assay with HACAT [2]. The max response in the assay with KB-3-1 is 3.07%; in the assay with NIH3T3 it was -24.5%.

For `Cc1ccc(-c2cn3c4c(sc3n2)CCCC4)cc1`, the compound was called inactive with HaCat [1] and in the assay with HACAT [2]. Besides, the max response in the assay with KB-3-1 was -4.88%; with NIH3T3, -12.5%.

Regarding `Cn1c(=O)c(F)c(Nc2ccc(I)cc2F)c2c(=O)n(CC(O)CO)cnc21` (configuration not stated), the Potency in the assay with HaCat [1] is 6.51 µM (active); in the assay with NIH3T3, 1.3 µM (active). The max response with KB-3-1 was -14.5%.

Take `COc1ccc(OC)c(-c2ccc(NC(=O)c3ccncc3F)cc2)c1`: the max response is -19.1% in the assay on HaCat [1], -12.6% in the assay with KB-3-1 and 0.707% with NIH3T3.

With `CCNc1nc(Nc2cc(F)c(C(=O)N3CCOCC3)cc2OC)ncc1C(F)(F)F`, the max response in the assay with HaCat [1] was 1.43%; in the assay on KB-3-1 it was -21.3%; in the assay on NIH3T3, -2.73%.

On to `C=C1/C(=C/C=C2\CCC[C@@]3(C)C2CCC3[C@H](C)/C=C/[C@@H](O)C2CC2)C[C@@H](O)C[C@@H]1O` (some centres not stated), for which the values for the max response in the assay on HaCat [1], with KB-3-1 and with NIH3T3 were -20.3%, -9.38% and -32.1%, respectively.

For the compound `NC(N)=N/N=C/c1ccccc1Cl`, the values for the max response in the assay on HaCat [1], in the assay on KB-3-1 and in the assay on NIH3T3 were -18.8%, -14.8% and -25.1%, respectively.

Turning to `C=C1/C(=C/C=C2\CCC[C@]3(C)[C@@H]([C@@H](C)OCCC(O)(CC)CC)CC[C@@H]23)C[C@@H](O)C[C@@H]1O`, the max response was -5.69% in the assay on HaCat [1], -12.7% in the assay on KB-3-1 and -34.7% with NIH3T3.

On to `CS/C=C/C(=O)O[C@@H]1CCC2=CC(=O)C(=C(C)C)C[C@]2(C)[C@H]1C`, for which the results for the max response in the assay with HaCat [1] and in the assay on NIH3T3 were -6.05% and -13.9%, respectively.

Regarding `COc1cc(/C=C/C(=O)NCCn2c(C(F)(F)F)cc3ccccc32)cc(OC)c1OC`, the max response in the assay on HaCat [1] was -29.1%; with NIH3T3, -23.8%.

Regarding `C/C=C(\C)[C@@H]1C(C)=C[C@@H]2[C@H]([C@@H]1/C=C/C=C/C(=O)O)[C@@H](C)CC[C@@H]2O`, the result in the assay with HaCat [1] and in the assay on HACAT [2] was inactive. The Potency in the assay with KB-3-1 was 8.05 µM (active).

Take `C=C1CC[C@@H]2[C@](C)(CO)[C@H](O)CC[C@@]2(C)[C@@H]1C/C=C1/C(=O)OCC1OC(=O)/C(=C/CO)C(O)C[C@@H]1C(=C)CC[C@@H]2[C@](C)(CO)[C@H](O)CC[C@]21C` (some centres not stated): the result with HaCat [1] and with KB-3-1 was inactive. The outcome in the assay with HACAT [2] is “inactive [at 17.4 µM]”.

Turning to `CC[C@H]1OC(=O)[C@H](C)[C@@H](O[C@H]2C[C@@](C)(OC)[C@@H](O)[C@H](C)O2)[C@H](C)[C@@H](O[C@H]2O[C@H](C)C[C@H](N(C)C)[C@H]2O)[C@](C)(O)C[C@@H](C)C(=O)[C@H](C)[C@@H](O)[C@]1(C)O`, the call in the assay on HaCat [1] was inactive. The max response with KB-3-1 was 8.4%. The outcome in the assay on HACAT [2] is “inactive [at 17.4 µM]”.
